Inconclusive results are not listed. Activity calls are given as the source filed them. Calls follow the shape of the dose curve; as a rule, active = well fitted inhibition curve with a large enough effect; inconclusive = small, poorly fitted or top-dose-only effect; inactive = no such curve, though single readings can be large or run the other way.
Potency is read from the fitted curve at half-maximal effect.

A short description of the test: qHTS for Inhibitors of the Aldehyde Dehydrogenase Family (ALDH1A2, ALDH1A3, ALDH2, ALDH3A1) (AID 2061307). Also: nearly all actives have a fitted effect of over 50% in size. As to Potency: test system not described further here. The note with it: ALDH inhibition qHTS; series mostly up to 50.3 µM. In general terms: Quantitative high-throughput screening tests each substance at several concentrations.
Take `N#Cc1c(-c2ccc(Br)cc2)no[n+]1[O-]`: the Potency is 7.98 µM (active).

With `O=S(=O)(c1ccccc1)N1CCN(c2nc(-c3ccc(Br)cc3)cs2)CC1`, the Potency is 7.98 µM (active).

With `O=C(Nc1nc(-c2ccccc2)cs1)c1ccncc1NS(=O)(=O)c1ccc2ccccc2c1`, the Potency was 2.51 µM (active).

`CCOC(=O)c1ccc(-n2cccc2/C=C2\NC(=O)NC2=O)cc1`: the Potency result was “inactive”.

For the molecule `COc1ccc(C2=Nn3c(nnc3-c3cc(OC)ccc3OC)SC2)cc1`, the Potency was 20 µM (active).

As to `Cc1nc(-c2ccccc2)oc1-c1ccc2ncnc(NCc3ncc[nH]3)c2c1`, the Potency entry is “inactive”.

As for `COc1ccc(C2=Nn3c(nnc3-c3ccc(OC)cc3)SC2)cc1`, the Potency was 7.98 µM (active).

For the molecule `COc1ccc(C2Oc3ccccc3C(=O)N2Cc2ccccc2)cc1COc1ccc(NC(C)=O)cc1` (stereo not given), the Potency is 0.283 µM (active).

Take `FC(F)(F)c1ccc(-c2ccc(CNc3nc(-c4ccccc4C(F)(F)F)nc4ccccc34)cc2)cn1`: the Potency was 8.91 µM (active).

Consider `CN(C)CCCNC(=O)c1ccc(-c2cnc3c(O)cccc3c2)cc1`, for which the Potency entry is “inactive”.

As for `O=C(O)c1ccc(-n2cccc2/C=C2\SC(=O)N(Cc3ccc(F)cc3)C2=O)cc1`, the Potency is 7.98 µM (active).

As for `COc1ccc(C2=Nn3c(nnc3-c3cccc(OC)c3OC)SC2)c(OC)c1`, the Potency was 2 µM (active).

Regarding `O=C(Nc1cncc(Cc2ccccc2)c1)c1ccc(-c2cccc([N+](=O)[O-])c2)o1`, the Potency is 1.27 µM (active).

As for `COc1ccc(OCc2cc(C3Nc4ccccc4C(=O)N3Cc3ccccc3)ccc2OC)cc1` (stereo not given), the Potency was 5.65 µM (active).

Turning to `O=C(NCCCCc1ccccc1)C1CCN(c2nc(-c3ccc(Br)cc3)cs2)CC1`, the Potency is 3.57 µM (active).

In the case of `COc1ccc(C2c3c(ncn(CCN4CCOCC4)c3=N)Oc3ccc4ccccc4c32)cc1OC` (stereo not given), the Potency entry was “inactive”.

For `FC(F)Oc1ccc(C2=Nn3c(nnc3-c3ccccc3C(F)(F)F)SC2)cc1OCC1CC1`, the Potency is 2.83 µM (active).

Consider `Cc1ccnc(CC(=S)N2CCN(c3cccc(C(F)(F)F)c3)CC2)c1`, for which the Potency was 10 µM (active).

With `N#Cc1nc(Nc2cccc(Cl)c2)nc(NC2CCCC2)n1`, the Potency is 0.708 µM (active).

For `COc1ccc(C2Nc3ccccc3C(=O)N2CCc2ccc(Cl)cc2Cl)cc1COc1ccc(NC(C)=O)cc1` (stereo not given), the Potency was 3.57 µM (active).

Consider `COc1cc2ncnc(N(C)Cc3csc(C)n3)c2cc1-c1ccc2c(c1)OCO2`, for which the Potency entry was “inactive”.

As for `CC(C)Oc1cccc(-c2cnc(N3CCC(C(N)=O)CC3)s2)c1`, the Potency result is “inactive”.

In the case of `O=C(Nc1nc(-c2ccccc2)cs1)c1ccncc1NS(=O)(=O)c1ccc(Cl)cc1`, the Potency is 25.2 µM (active).

Consider `Cc1cc(-c2nnc3n2CCCC3)c(C)n1-c1ccccc1`, for which the Potency result was “inactive”.

Regarding `CN(CC(=O)O)c1ncnc2ccc(-c3ccc4c(c3)OCO4)cc12`, the Potency entry was “inactive”.

In the case of `COc1ccc(C2=Nn3c(nnc3-c3ccccc3OC)SC2)cc1`, the Potency is 2.01 µM (active).

In the case of `COc1ccc(C2Nc3ccccc3C(=O)N2CCCN(C)C)cc1COc1ccc(NC(C)=O)cc1` (stereo not given), the Potency is 7.12 µM (active).

Turning to `Cc1[nH]c2ccccc2c1C1=C(NCCc2ccc(F)cc2)C(=O)N(C)C1=O`, the Potency was 0.896 µM (active).

Consider `CNc1oc(-c2c[nH]c3ccccc23)nc1C#N`, for which the Potency is 11.3 µM (active).

On to `COc1ccc(NC(=O)CN(C)C(=O)c2cc3c(s2)CCC3)cc1`, for which the Potency result was “inactive”.

Consider `Cc1cc(-c2nnc3n2CCCCC3)c(C)n1-c1ccc(Cl)c(Cl)c1`, for which the Potency entry is “inactive”.

Regarding `N#Cc1nc(Nc2ccc(F)cc2)nc(NC2CCCC2)n1`, the Potency is 3.16 µM (active).

For `O=C(CN1C(=O)N/C(=C\c2cn(-c3cccc(C(=O)O)c3)cn2)C1=O)Nc1ccccc1Cl`, the Potency result was “inactive”.

Consider `Cc1cc(C)nc(NC(=S)N2CC3CN(c4ncc(C(F)(F)F)cc4Cl)CC3C2)c1` (stereo not given), for which the Potency result was “inactive”.

Regarding `O=C([C@H](Cc1ccc(O[S+](=O)([O-])c2cccnc2)cc1)N[S+](=O)([O-])c1ccccn1)N1CCN(c2ccccc2)CC1`, the Potency was 15.8 µM (active).

Regarding `Fc1cnc(-c2ccccc2C(F)F)nc1NCC1CCN(c2cnccn2)CC1`, the Potency entry is “inactive”.

Regarding `COc1ccc(-c2nc3ccccc3c(=O)n2Cc2ccco2)cc1COc1ccc(NC(C)=O)cc1`, the Potency was 20.1 µM (active).

`CC(C)(C)OC(=O)NCCOCCOCCOCCn1ncc2c1CCCC2NC(=O)c1ccccn1` (stereo not given): the Potency entry is “inactive”.

Consider `O=[S+]([O-])(Nc1ccc(-c2nc3ccccc3[nH]2)cc1)c1ccc2c(c1)OCO2`, for which the Potency result is “inactive”.

With `CN1CCN(c2ccc(Nc3nn4c(=O)c5ccccc5nc4s3)cc2)CC1`, the Potency result is “inactive”.

Source of the values: PubChem BioAssay (NCATS).
